About 83,000 compounds went through this panel and 20% of them were active in at least one assay; those are over-represented in the sample as a whole.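 For each line, cells grew in 96-well plates with the test compound present at a single concentration for 48 hours.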 Active and inactive are the calls of the source. The calls were made as follows: active = growth percent below 10; inactive = the rest.
Tests used:
Assay in all cases: NCI-60 one-dose screen, 48 h (100 = growth as untreated, 0 = no growth, -100 = all killed)
[1] = test system: NCI-H522 lung; settings: 10 µM unless noted
[2] = test system: A549/ATCC NSCLC; settings: 10 µM unless noted
[3] = test system: COLO 205 colon; settings: 10 µM
[4] = test system: HT29 colon; settings: 10 µM unless noted
[5] = test system: SNB-75 CNS; settings: 10 µM unless noted
[6] = test system: SNB-19 CNS; settings: 10 µM unless noted
[7] = test system: EKVX NSCLC; settings: 10 µM unless noted
[8] = test system: UO-31 renal; settings: 10 µM unless noted
[9] = test system: TK-10 renal; settings: 10 µM unless noted
[10] = test system: ACHN renal; settings: 10 µM unless noted
[11] = test system: MOLT-4 leukemia; settings: 10 µM
[12] = test system: RPMI-8226 leukemia; settings: 10 µM unless noted
[13] = test system: OVCAR-5 ovarian; settings: 10 µM unless noted
[14] = test system: SK-OV-3 ovarian; settings: 10 µM unless noted
[15] = test system: T-47D breast; settings: 10 µM unless noted
[16] = test system: MDA-MB-435 melanoma; settings: 10 µM unless noted
[17] = test system: CAKI-1 renal; settings: 10 µM unless noted
[18] = test system: OVCAR-8 ovarian; settings: 10 µM unless noted

Measured: growth

[Br][Pb]([c]1ccccc1)([c]1ccccc1)[c]1ccccc1
active: [1] -92.3% | [2] -99.2% | [3] -98.7% | [4] -73.4% | [5] -100% | [6] -93% | [7] -91.1% | [8] -99.8% | [9] -100% | [10] -92.8% | [11] -24.4% | [12] -29.8% | [13] -93.1% | [14] -100% | [15] -72% | [16] -98.6%

CCOc1cc(C=C(C#N)C#N)cc(Br)c1O
inactive: [1] 100% | [2] 102% | [3] 103% | [4] 92.5% | [5] 83.5% | [7] 104% | [8] 88.9% | [10] 106% | [17] 92.7% | [11] 85.5% | [12] 105% | [18] 102% | [13] 108% | [14] 116% | [15] 98.5% | [16] 101%

CCCCn1cc(C(=O)/C(C#N)=C/c2cc3ccccc3nc2Cl)c2cc(OC)ccc21
inactive: [1] 99.6% | [3] 104% | [4] 89.9% | [5] 75.4% | [6] 90.3% | [7] 93.9% | [9] 101% | [10] 79% | [17] 75% | [11] 67.8% | [18] 75.1% | [13] 102%

CC(=O)C1CCC2C3CC=C4CC(OC(=O)Cc5ccc(N(CCCl)CCCl)cc5)CCC4(C)C3CCC12C (centres undefined)
inactive: [1] 80% | [2] 131% | [5] 93.7% | [7] 83.1% | [8] 109% | [9] 113% | [10] 100% | [17] 87.7% | [11] 73% | [12] 73.2% | [18] 103% | [13] 107% | [14] 112% | [15] 105% | [16] 111%

From PubChem BioAssay (NCI)
